Results on 50 molecules are retold here after PubChem BioAssay (Tox21).

Test [1] is described as follows: qHTS assay to identify small molecule antagonists of the retinoid acid receptor (RAR) signaling pathway - cell viability counter screen (AID 1159551). Also: nearly all actives have a fitted effect of over 35% in size. Also: potency is read from the fitted curve at half-maximal effect. Summed up:
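Measured by luminescent ATP detection, viability reflects C3RL4 cells treated 6 h at 37 C with test chemicals in the presence of 1 uM (final) retinol.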
(In general: Quantitative high-throughput screening tests each substance at several concentrations.)

Test [2] in a line: qHTS assay to identify small molecule antagonists of the retinoic acid receptor (RAR) signaling pathway (AID 1159552; also: nearly all actives have a fitted effect of over 50% in size; also: potency is read from the fitted curve at half-maximal effect). Summed up: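 Retinol signaling pathway inhibitors screened in C3RL4 RARE-luciferase reporter cells seeded overnight at 37 C, then compounds added with 1 uM (final) retinol as pathway substrate. After 6 hr at 37 C, luciferase luminescence read after 30 min at room temperature.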

Test [3] in a line: qHTS assay to identify small molecule antagonists of the estrogen related receptor (ERR) signaling pathway from Tox21 library - cell viability counter screen (AID 1224834). Also: nearly all actives have a fitted effect of over 30% in size. Also: potency is read from the fitted curve at half-maximal effect. Put shortly: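 Seeded ERR cells were rested 6 h at 37 C/5% CO2 before compounds, positive and negative controls or DMSO were added. Incubation continued for 17.5 h, and viability was then quantified by CellTiter-Fluor fluorescence.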

A short description of test [4]: qHTS assay to identify small molecule agonists of the retinoic acid receptor (RAR) signaling pathway (AID 1159553). Put shortly:
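6 hr compound exposure (DMSO vehicle) of overnight-plated C3RL4 RARE-luc cells at 37 C; luminescence quantified after 30 min RT with luciferase reagent.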

Test [5] is described as follows: qHTS assay to identify small molecule antagonists of the estrogen related receptor (ERR) signaling pathway - cell viability counter screen (AID 1224818). Also: series mostly up to about 46 µM. Put shortly: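 Compounds dissolved in DMSO were applied to ERR cells seeded at 2,000 per well 6 h earlier. Cell viability followed 17.5 h later via 30-min CellTiter-Fluor fluorescence.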
Test [6] is described as follows: qHTS assay to identify small molecule antagonists of the estrogen related receptor (ERR) signaling pathway (AID 1224819;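 also: luminescence from an ERR-driven luciferase reporter measured with One-Glo reagent; series mostly up to about 46 µM; nearly all actives have a fitted effect of over 50% in size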). Summed up: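 Compounds dissolved in DMSO were pin-transferred onto ERR cells that had been plated 6 h earlier, and cells were then incubated 18 h at 37 C; signal was luciferase luminescence via One-Glo.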
Test [7] is described as follows: qHTS assay to identify small molecule agonists of the estrogen related receptor (ERR) signaling pathway (AID 1224820). Summed up: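 Following a 6 h settling period, 2,000 ERR cells per well receive DMSO-dissolved compounds by pin tool and incubate 18 h at 37 C; agonist activity is scored from One-Glo luminescence read 30 min post-addition.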
Test [8] has as its system estrogen-related receptor alpha (ERRalpha) with PGC-1alpha coactivator, human. Briefly: qHTS assay to identify small molecule antagonists of the estrogen related receptor signaling pathway with the pleiotropic PPARgamma coactivator (PGC) (AID 1224821; calls by dose curve;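 also: series mostly up to about 46 µM; lower luminescence signal means antagonism of PGC/ERR signalling; nearly all actives have a fitted effect of over 50% in size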). Put shortly: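 Screening used NTP's PGC/ERR cells, dosed via pin tool with compound in DMSO alongside positive and negative controls. After 18 h at 37 C, One-Glo reagent sat 30 min at room temperature before luminescence detection.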

Test [9] is described as follows: qHTS assay to identify small molecule antagonists of the estrogen related receptor signaling pathway with the pleiotropic PPARgamma coactivator (PGC) cell viability counter screen (AID 1224822; also: series mostly up to about 46 µM). Put shortly: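 Counter screen for cell viability: PGC/ERR cells, 6 h pre-incubation after plating, 17.5 h compound exposure at 37 C, fluorescence from CellTiter-Fluor after 30 min.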

Test [10] can be described thus: qHTS assay to identify small molecule agonists of the estrogen related receptor signaling pathway with the pleiotropic PPARgamma coactivator (PGC) (AID 1224823). Summed up: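 In this quantitative high-throughput screen, an 18 h, 37 C treatment of PGC/ERR cells with compounds in DMSO preceded a One-Glo luminescence read taken after 30 min at room temperature.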

Several values for one entry are separate records, joined by “and”; a condition that tells them apart may be missing. Identical values can stand only once. Inconclusive results are not listed. Activity calls are given as the source filed them. Unless noted, calls follow the shape of the dose curve; as a rule, active = well fitted curve in the direction sought with a large enough effect in the repeat runs; inconclusive = weak or mixed curves; inactive = no such curve, though single readings can be large; an effect the other way counts as inactive or inconclusive.
% is scaled to controls: 0 for no effect and ±100 for the full control effect.

For the molecule `COc1ccccc1C=O`, the Potency result in [1], in [2] and in test [3] was “inactive” in each case.
For the molecule `CCc1cccc(CC)c1N(COC)C(=O)CS(=O)(=O)O`, the Potency result in [1], in test [2] and in test [3] was “inactive” in each case.
`CC(C)C(=O)OCc1ccccc1`: the Potency result in test [1], in [2] and in test [3] was “inactive” in each case.
`Cc1cc(=O)[nH]c(=O)[nH]1`: the Potency entry in test [1], in [2] and in [3] was “inactive” in each case.
Consider `OCCCc1cccnc1`, for which the Potency result in test [1], in [2] and in [3] was “inactive” throughout.
For `CCCCCCCCCC(=O)N(C)C`, the Potency result in test [1], in test [2] and in test [3] was “inactive” in each case.
With `CCC(=O)CC(C)CC` (stereo unspecified), the activity change, negative = cytotoxicity in test [1] was 0.29% [at 0.349 µM] (inactive). In addition, the activity, negative = inhibition in test [2] is -2.26% [at 0.349 µM] (inactive). The viability change, negative = cytotoxic in test [3] was 2.01% [at 0.349 µM] (inactive).
In the case of `CS(C)(=O)=O`, the Potency result in test [1], in test [2] and in test [3] was “inactive” in each case.
On to `C[C@]12CC[C@H]3C(=CCc4cc(O)ccc43)[C@@H]1CCC2=O`, for which the Potency result in test [1] and in [2] was “inactive” throughout. The Potency in test [3] is 54.5 µM (active).
On to `CCCC(C)CCC(C)=O` (stereo unspecified), for which the Potency entry in test [1], in [2] and in [3] was “inactive” each time.
As for `O=CC1CC1`, the Potency entry in [1], in test [2] and in test [3] was “inactive” in each case.
With `CC(C)CCOCCC(C)C`, the Potency entry in [1], in [2] and in [3] was “inactive” throughout.
As for `CC1=CP(=O)(c2ccccc2)CC1` (stereo unspecified), the Potency entry in test [1], in test [2] and in test [3] was “inactive” in each case.
`c1ccc(Sc2ccccc2)cc1`: the Potency entry in [1], in test [2] and in test [3] was “inactive” throughout.
Consider `CCCCCCCCCCc1ccccc1`, for which the Potency result in [1], in test [2] and in test [3] was “inactive” in each case.
With `CCN=c1cc2oc3cc(NCC)c(C)cc3c(-c3ccccc3C(=O)OCC)c-2cc1C`, the Potency in test [1] was 60.9 µM (active) and 48.6 µM (active); in test [2], 24.2 µM (active) and 24.3 µM (active); in test [3], 272 nM (active) and 243 nM (active).
Turning to `Oc1cc2ccccc2cc1O`, the Potency result in [1], in [2] and in test [3] was “inactive” each time.
As for `CCCCCCCC/C=C/CCCOC(C)=O`, the Potency result in test [1], in [2] and in test [3] was “inactive” each time.
On to `CCOC(=O)CN`, for which the Potency entry in test [1], in test [2] and in test [3] was “inactive” each time.
On to `Cn1cccc1`, for which the Potency result in test [1], in [2] and in [3] was “inactive” each time.
For `CCCCCCCCCCCCCc1ccccc1`, the Potency entry in test [1], in test [2] and in [3] was “inactive” in each case.
On to `CCCCCCCC(C)=O`, for which the Potency entry in test [1], in test [2] and in test [3] was “inactive” each time.
`CCOCOCC`: the Potency entry in test [1], in [2] and in [3] was “inactive” each time.
On to `CC(C)=CCCC(C)O` (stereo unspecified), for which the Potency entry in test [1], in test [2] and in test [3] was “inactive” in each case.
As for `CC1CCCCC1`, the Potency result in test [1], in [2] and in test [3] was “inactive” throughout.
Turning to `CC1=CCC(=O)O1`, the Potency entry in test [1], in test [2] and in test [3] was “inactive” in each case.
Take `CCCCCCCC(OC)OC`: the Potency entry in test [1], in test [2] and in test [3] was “inactive” throughout.
Consider `Cc1cccc(N(C)C)c1`, for which the Potency entry in test [1], in test [2] and in test [3] was “inactive” each time.
As to `c1ccc2c(c1)CCC2`, the Potency result in test [1], in test [2] and in test [3] was “inactive” throughout.
For `OCCCCl`, the Potency entry in test [1], in test [2] and in test [3] was “inactive” throughout.
Regarding `CCCCCCCOC(=O)c1ccccc1C(=O)OCCCCCCC`, the Potency entry in test [1], in test [2] and in test [3] was “inactive” throughout.
As to `CC1(C)C(=O)N(CO)C(=O)N1CO`, the Potency entry in test [1], in [2] and in test [3] was “inactive” in each case.
Regarding `CCCOc1sc(C(=O)N2CCC(c3cc(CN)ccc3F)CC2)c(C)c1Br`, the Potency in test [1] is 62.8 µM (active); in [2], 39.7 µM (active); in test [3] it was 49.9 µM (active).
Take `CC(=O)O[C@@H]1C[C@@H]2CC[C@@]1(C)C2(C)C`: the Potency entry in test [1], in [2] and in test [3] was “inactive” throughout.
As for `Cc1cncc(C)c1`, the Potency result in test [1], in test [2] and in [3] was “inactive” each time.
`COC(=O)CC(C)CCC=C(C)C` (stereo unspecified): the Potency entry in test [1], in [2] and in test [3] was “inactive” throughout.
Take `CCOC(OCC)C(=O)c1ccccc1`: the Potency result in test [1], in test [2] and in test [3] was “inactive” throughout.
In the case of `CCCCCCCCC(C)=O`, the Potency entry in test [1], in test [2] and in test [3] was “inactive” in each case.
For the molecule `O=S(O)O`, the activity change, negative = cytotoxicity in [1] was -0.573% [at 19 µM] (inactive). Besides, in [2], the activity, negative = inhibition was 5.26% [at 19 µM] (inactive). Also, the viability change, negative = cytotoxic in [3] is 0.472% [at 19 µM] (inactive).
On to `Brc1ccccn1`, for which the Potency result in [1], in [2] and in [3] was “inactive” each time.
Regarding `CCCC(O)C(O)CO` (stereo unspecified), the Potency result in test [1], in [2] and in [3] was “inactive” in each case.
Regarding `C=C/C=C/C=C/CCCCC`, in [1], the activity change, negative = cytotoxicity was -3.82% [at 19 µM] (inactive). In [2], the activity, negative = inhibition is 7.32% [at 19 µM] (inactive). For the same molecule, the viability change, negative = cytotoxic in test [3] is -1.2% [at 19 µM] (inactive).
For the molecule `C=C(C)C(=O)OCCC[Si](Cl)(Cl)Cl`, the Potency entry in [1], in [4] and in [3] was “inactive” each time.
Take `CCN(CC)CCNc1ccc(CO)c2sc3ccccc3c(=O)c12`: the Potency entry in test [1] and in test [4] was “inactive” in each case. In [3], the Potency was 13.3 µM (active).
With `CN1[C@@H]2CC[C@@H]1CC(OC(=O)C(CO)c1ccccc1)C2` (stereo partly specified), the Potency entry in [1] and in test [3] was “inactive” throughout.
For the molecule `[O]=[Zr]`, the Potency result in test [1], in [4] and in test [3] was “inactive” each time.
Turning to `S=P(N1CC1)(N1CC1)N1CC1`, the Potency result in test [1], in [4], in test [5], in test [6] and in test [9] was “inactive” throughout. The molecule was called inactive in [7], in test [8] and in [10].
Consider `CC(C)=C1CC[C@@H](C)CC1=O`, for which the Potency result in [1] and in [3] was “inactive” throughout.
Take `CCN(CC)CCCN(c1ccccc1)C1Cc2ccccc2C1`: the Potency result in [1], in test [5] and in test [9] was “inactive” in each case.
In the case of `COc1ccccc1OCCNCC(O)COc1cccc2[nH]c3ccccc3c12` (stereo unspecified), the Potency result in test [1] and in test [4] was “inactive” throughout. Further, the outcome in test [7], in test [8] and in test [10] was inactive. The Potency in test [3] was 23.7 µM (active).
